Data on 30 molecules can be found in PubChem BioAssay.

Values without a mark were called inactive. Activity calls are given as the source filed them. How the calls were made is not given here.

For experiment [1], the system named is Botulinum neurotoxin type F light chain protease (Clostridium botulinum). Description: Clostridium botulinum type F light chain protease inhibitors, microsphere substrate cleavage, validation (AID 588459). As to conditions: multiplex microsphere protease substrate cleavage assay, flow cytometry; at 10 µM; active compounds read high. For orientation: In flow cytometry, cells or beads pass a laser one at a time.

The target in experiment [2] is Botulinum neurotoxin type A (Clostridium botulinum) (UniProt P0DPI0). Description: BoNT/A light chain protease inhibitors, biochemical, multiplex microsphere flow cytometry, validation set (AID 588460). As to conditions: at 10 µM, active compounds read high.
Experiment [3] addresses Lethal factor (Bacillus anthracis) (UniProt P15917). Description: Bacillus anthracis lethal factor inhibition, microsphere flow cytometry protease assay, validation at 10 µM (AID 588461). Particulars: multiplex microsphere protease cleavage assay, active compounds read high.

As for `CC(C)C12CN3CC(C(C)C)(CN(C1)C3c1ccccc1O)C2=O` (stereo not given), the inhibition (as a rule, the relative decrease from the control value, in per cent) in experiment [1] was 4.7%; in experiment [2], 1.2%; in experiment [3], -5.3%.

Turning to `COc1ccc2[nH]c(=O)c(CN(C(=O)c3ccco3)C(C)C)cc2c1`, the inhibition was 0.1% in experiment [1], 1% in experiment [2] and 2.1% in experiment [3].

For the molecule `Cc1ccc(S(=O)(=O)NC(=O)NN2CCCCCC2)cc1`, the inhibition was -4.6% in experiment [1], -1.6% in experiment [2] and -4.1% in experiment [3].

Turning to `COc1ccc(C)cc1S(=O)(=O)Nc1ccc(F)cc1`, the inhibition in experiment [1] is 1.1%; in experiment [2], -0.3%; in experiment [3], 0.5%.

As for `Cc1ccc(C(=O)COC(=O)c2cccc(N3C(=O)c4c(C)nc5ccccc5c4C3=O)c2)cc1C`, the inhibition in experiment [1] was -1.2%; in experiment [2], -1.1%; in experiment [3], -0.1%.

With `CC(C)C(CCN1C(=O)CCC1=O)C1CCOC(C)(C)C1` (stereo not given), the figures for the inhibition in experiment [1], in experiment [2] and in experiment [3] were 3%, 0.5% and 0.7%, respectively.

For the molecule `CCOc1ccc(N2C(=O)CC(NCCNc3ccc([N+](=O)[O-])cn3)C2=O)cc1` (stereo not given), the inhibition in experiment [1] is 0.9%; in experiment [2], 1.6%; in experiment [3], -3.4%.

With `Cn1c(=S)n(C)c2ccccc21`, the values for the inhibition in experiment [1], in experiment [2] and in experiment [3] were 4%, 0.1% and 2.8%, respectively.

`COc1ccc(C(=O)/C=C/c2cc(C(=O)O)cc3c2OCOC3)c(O)c1`: the inhibition in experiment [1] is 1.3%; in experiment [2], -0.8%; in experiment [3] it was 4.4%.

For `COc1ccc(CNCCC2(C(C)C)CCOC(C)(C)C2)cc1` (stereo not given), the inhibition is 1.9% in experiment [1], 0.8% in experiment [2] and -4% in experiment [3].

For `CCN(Cc1cnn(C)c1)Cc1nc(C(c2ccccc2)c2ccccc2)no1`, the figures for the inhibition in experiment [1], in experiment [2] and in experiment [3] were 0.3%, -2.2% and -3.7%, respectively.

On to `O=C(Nc1ccc(Cl)cn1)Nc1ccccc1Cl`, for which the inhibition in experiment [1] was 2.9%; in experiment [2], 0.2%; in experiment [3], -4.9%.

Regarding `CSc1cccc(NC(=O)/C=C/c2ccccc2)c1`, the inhibition in experiment [1] is -0.9%; in experiment [2], -2.3%; in experiment [3] it was -8.2%.

With `O=C(CCCN1C(=O)/C(=C\c2cccs2)SC1=S)Nc1ccccn1`, the inhibition in experiment [1] was 4%; in experiment [2], 5.2%; in experiment [3] it was 18.8%.

Regarding `COc1cccc(OCc2nnc(-c3cccs3)o2)c1`, the inhibition in experiment [1] is 1.2%; in experiment [2], -0.7%; in experiment [3] it was 1.3%.

For the molecule `O=C(NC1CCCCC1)N1CCc2[nH]c3ccccc3c2C1`, the inhibition was 36.5% (active) in experiment [1], 3.5% in experiment [2] and 5% in experiment [3].

With `Cc1ccc(/C=N/NC(=O)C2(C)CC2(Br)Br)cc1` (stereo not given), the inhibition in experiment [1] was 1.3%; in experiment [2] it was -0.4%; in experiment [3], -5.6%.

Regarding `O=C(NCCO)c1ccc(Cl)c(Cl)c1`, the inhibition was -0.2% in experiment [1], -0.6% in experiment [2] and -2.2% in experiment [3].

For `CCC(=O)Nc1ccc(C(=O)N2CCN(C(=O)c3ccco3)CC2)cc1`, the inhibition is -2.6% in experiment [1], -1.9% in experiment [2] and -2.7% in experiment [3].

For `CCc1cc2c(=O)c(-c3nc(C)cs3)c(CCCC(=O)O)oc2cc1O`, the results for the inhibition in experiment [1], in experiment [2] and in experiment [3] were 1.9%, -1.9% and -3.9%, respectively.

`CC(C)(C)N1NC2(CCCCC2)NC1=S`: the results for the inhibition in experiment [1], in experiment [2] and in experiment [3] were 4.9%, -1.4% and -1.4%, respectively.

For `CCn1cc(C(=O)O)c(=O)c2cnc(N3CCNCC3)nc21`, the inhibition is 0.1% in experiment [1], 1% in experiment [2] and -7.3% in experiment [3].

As for `Clc1ccc2c(c1)C(N1CCNCC1)=Nc1ccccc1O2`, the inhibition was 3.1% in experiment [1], 2.2% in experiment [2] and -6.2% in experiment [3].

Turning to `CCc1ccc(/C=C2\Oc3cc(OC(=O)N4CCOCC4)ccc3C2=O)cc1`, the results for the inhibition in experiment [1], in experiment [2] and in experiment [3] were 0.7%, -0.2% and 0.7%, respectively.

On to `O=C(c1ccccc1)N1CCN(C(=O)c2ccccc2)CC1`, for which the inhibition in experiment [1] was -0.3%; in experiment [2] it was -0.7%; in experiment [3] it was -0.8%.

With `O=C(Cc1ccc(Br)cc1)c1ccc(O)cc1O`, the inhibition was -3.5% in experiment [1], -0.4% in experiment [2] and -5.4% in experiment [3].

In the case of `CCOCC(=O)Nc1nc2ccccc2s1`, the inhibition was -2.1% in experiment [1], 1.5% in experiment [2] and -0.2% in experiment [3].

As to `Cc1nc(C(=O)Nc2ccccc2Cl)cc2c1[nH]c1ccccc12`, the inhibition is -0.3% in experiment [1], -0.9% in experiment [2] and -4.5% in experiment [3].

For `CCN(CC)CCN1C(=O)C(=O)/C(=C(/O)c2c(C)[nH]c(C(=O)OC)c2C)C1c1cccnc1` (stereo not given), the inhibition was -1.7% in experiment [1], -0.9% in experiment [2] and -4.4% in experiment [3].

On to `CC(O)Cn1cnc2c1c(=O)n(C)c(=O)n2C` (stereo not given), for which the inhibition in experiment [1] is -1.4%; in experiment [2], -0.5%; in experiment [3], -3.2%.
